The record followed here is PubChem BioAssay (Tox21).

Records with an inconclusive call do not appear. Unmarked numbers belong to inactive results. Calls follow the shape of the dose curve; as a rule, active = well fitted cell-killing curve with a large enough effect in the repeat runs; inconclusive = weak or mixed curves, or effect the other way; inactive = no such curve, though single readings can be large or run the other way.
% is scaled to controls: 0 for no effect and ±100 for the full control effect.

The assay is described as follows: qHTS assay to identify small molecule agonists of the farnesoid-X-receptor (FXR) signaling pathway - cell viability counter screen (AID 743218). Also: nearly all actives have a fitted effect of over 45% in size. Conditions: FXR-bla HEK293T viability, CellTiter-Glo luminescence, 16 h; series mostly up to 62.6 µM; viability change, negative = cytotoxic: at the top concentration. From the text:
U.S. Tox21 Program National Center for Advancing Translational Sciences [NCATS] NIH Chemical Genomics Center [NCGC] U.S. Environmental Protection Agency [EPA] National Institutes of Environmental Health Sciences [NIEHS] National Toxicology Program [NTP] U.S. Food and Drug Administration [FDA] Tox21 Assay Overview: The farnesoid-X-receptor (FXR), a nuclear hormone receptor, is highly expressed in liver, intestine, kidney and adrenal cortex. Natural ligands of FXR are the bile acids (Cholic acid, Chenodeoxy cholic acid etc). FXR is an important regulator of diverse metabolic pathways, including the bile acid homeostasis, lipid and glucose metabolisms. FXR regulates the expression of target genes by binding either as a monomer or as a heterodimer with the retinoid X receptor (RXR). Numerous studies have reported that FXR exerts protective function during cholestasis, diabetes, liver regeneration, and cancer. To identify compounds that activate FXR signaling, GeneBLAzer FXR-UAS-bla HEK 293T cell line (Invitrogen, Carlsbad, CA) containing a beta-lactamase reporter gene under the control of a UAS response element was used to screen the Tox21 10K compound library. The cytotoxicity of the Tox21 compound library against the FXR-bla cell line was tested in parallel by measuring the cell viability using CellTiter-Glo assay in the same wells.
Tox21 Assay Protocol Summary: FXR-bla cells were dispensed at 5000 cells/5uL/well in 1536-well black wall/clear bottom plates using a Multidrop Combi (Thermo Fisher Scientific, Waltham, MA) dispenser. After the assay plates were incubated at 37 C and 5% CO2 for 5 h, 23 nL of compounds dissolved in DMSO, positive controls or DMSO only was transferred to the assay plate by a Pintool station (Kalypsys, San Diego, CA). The assay plates were incubated at 37C for 16 h. After 1 uL of LiveBLAzerTM B/G FRET substrate was added using a Bioraptr Flying Reagent Dispenser (FRD) workstation (Beckman Coulter, Indianapolis, IN), the plates were incubated at room temperature for 2 h, and fluorescence intensity was measured by an Envision plate reader (PerkinElmer, Shelton, CT). For cell viability readout that measures cytotoxicity, 4uL/well of CellTiter-Glo reagent was added into the assay plates using a Bioraptr FRD. After 30 min incubation at room temperature, the luminescence intensity in the plates was measured using a ViewLux plate reader (PerkinElmer).
Consider `CCCC(C)C(=O)O` (stereo not given), for which the “viability change, negative = cytotoxic” value was -12.5%.
The value for `CC1=CCC2C(C1)C2(C)C` (stereo not given) was 4.44%; that for `Fc1ccccc1-c1ccccc1` was -0.0724% [at 81.1 µM]; that for `CCN(CC)C(=O)c1ccc(O)c(OC)c1` was -12.7%.
With `COc1ccc(NC(C)=O)cc1`, the “viability change, negative = cytotoxic” value is -3.75% [at 81.1 µM].
On to `COC(=O)CCCC(=O)O`, for which the “viability change, negative = cytotoxic” value is 9.2%.
To `CCCCCC[C@@H](CCC)C(=O)O` belongs 0.103%; to `CCCc1ccccc1O`, -4.37%.
To `COc1cccc(Br)c1` belongs -38.9%.
For the compound `C=CCOc1nc(OCC=C)nc(OCC=C)n1`, the “viability change, negative = cytotoxic” value was 8.88%.
Consider `CCC(=O)c1cccc(Cl)c1`, for which the “viability change, negative = cytotoxic” value is 5.94% [at 81.1 µM].
To `NC(=S)Nc1cccc2ccccc12` belongs 18.3% [at 5.95 µM]; to `NC(=O)c1ncn([C@@H]2O[C@H](CO)[C@@H](O)[C@H]2O)c1N`, 5.28%; to `CO`, 37.5%.
The value for `CCO[Si](CCCN=C=O)(OCC)OCC` was 5.32%; that for `CC(C)(O)c1ccccc1` was 7.32%; that for `COc1ccc(COC=O)cc1` was -18.3%.
The value for `CCN1CCCC(OC(=O)C(c2ccccc2)c2ccccc2)C1` (stereo not given) was -5.1%; that for `OC1OC[C@@H](O)[C@H](O)[C@H]1O` (stereo not given in full) was 12.6%; that for `OCC(O)[C@@H](O)[C@H](O)[C@H](O)CO[C@H]1O[C@H](CO)[C@@H](O)[C@H](O)[C@H]1O` (stereo not given in full) was -0.714%.
Take `Nc1[nH]c(=O)ncc1F`: the “viability change, negative = cytotoxic” value was -2.07%.
To `CCC(C(=O)NC(N)=O)c1ccccc1` (stereo not given) belongs 1.51%; to `CSc1ccc(C=O)cc1`, -10.4%.
The value for `C=C(C)C(=O)NCCC[N+](C)(C)C` was -6.42%; that for `O=c1[nH]c(=O)n([C@H]2O[C@H](CO)[C@@H](O)[C@@H]2O)cc1/C=C\Br` was 4.14%; that for `C1COCCO1` was -20.4% [at 81.1 µM].
As for `Cc1c(F)cc2c(=O)c(C(=O)O)cn3c2c1CCC3C` (stereo not given), the “viability change, negative = cytotoxic” value is -3.8%.
The value for `CC/C=C\CCCCO` was 2.33%.
To `CCCCCCCCCCCCCCC` belongs 14.5%.
The value for `C=C(C)C1CC=C(C)C(O)C1` (stereo not given) was 3.36% [at 81.1 µM]; that for `CCn1c(=O)c2c(nc(/C=C/c3ccc(OC)c(OC)c3)n2C)n(CC)c1=O` was 4.47%.
As to `C[C@H]1O[C@@H](n2cc(F)c(=O)[nH]c2=O)[C@H](O)[C@@H]1O`, the “viability change, negative = cytotoxic” value is -19.2%.
Take `C=C(C)C(=O)NCCCN(C)C`: the “viability change, negative = cytotoxic” value was 1.13%.
Consider `COCCOC(=O)CC#N`, for which the “viability change, negative = cytotoxic” value was 6.23%.
As to `O=C(O)c1ccccc1S`, the “viability change, negative = cytotoxic” value is -1%.
To `Oc1cc(O)c2c(c1)O[C@H](c1ccc(O)c(O)c1)[C@H](O)C2` belongs -2.54%.
As to `Nc1nc(F)nc2c1ncn2[C@@H]1O[C@H](CO)[C@@H](O)[C@@H]1O`, the “viability change, negative = cytotoxic” value is 6.58%.
To `C=CCSCC1Nc2cc(Cl)c(S(N)(=O)=O)cc2S(=O)(=O)N1` (stereo not given) belongs -0.497%.
To `C#CC(C)(O)CC(C)C` (stereo not given) belongs 3.87%; to `CCCC(=O)O[C@]1(C(=O)CCl)[C@@H](C)C[C@H]2[C@@H]3CCC4=CC(=O)C=C[C@]4(C)[C@@]3(F)C(=O)C[C@@]21C`, 2.02%.
